# Sampled rows, rich in hits. Any-hit rate of the full collection: about 14%.
# HCMV inh = inhibitors of human cytomegalovirus | HFF cells, HCMV-luciferase reporter, 72 h; hits give low values | activity change, negative = inhibition, % at 57.5 µM | hit rate 4.5% among 410,000 | AID 1259415; in the data active means activity change below about -60%; inconclusive means no clear call, values can overlap the other calls; inactive means above about -39%
#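 Cell-based, HFFs, 1000 cells/well, 16 h 37C; cpds in DMSO + HCMV-luc, MOI 1 PFU/cell; 72 h 37C; OneGlo luminescence after 5 min RT; norm. to buffer vs Salinomycin 10uM.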
# Sm TGR block = S. mansoni TGR enzyme inhibition; Q962Y6; hit rate 3% among 360,000; purified TGR, DTNB reduction, TNB absorbance 405 nm; Potency, µM (doses to about 114 µM), without a hit: at the highest dose activity change, negative = inhibition, hits mostly inhibitors; further: potency means the concentration at half of the fitted maximal effect; nearly all actives have a fitted effect of over 60% in size
#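 Kinetic colorimetric format: TGR-catalysed, NADPH-driven DTNB reduction monitored via TNB absorbance. Enzyme dispensed at 20 nM; compound exposure 15 min at room temperature before reaction start.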
# Pf growth 48h = inhibits P. falciparum growth in the first generation, 48 h; P. falciparum luciferase growth in erythrocytes, 48 h; Potency, µM (titrated, usually from 28.7 µM), for the others: top-dose activity change, negative = inhibition, usual class: inhibitors; hit rate 5.9% among 310,000; AID 504832; further: potency means the concentration at half of the fitted maximal effect
#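 In quantitative HTS format, infected erythrocytes bearing luciferase-reporter parasites were treated for a single generation at 37 C. Luminescence after adding detection reagent served as the growth measure.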
# FBPA Giardia inh = inhibitors of Giardia lamblia fructose-1,6-bisphosphate aldolase; A8B2U2; purified Giardia FBPA; Potency, µM (top dose mostly 59.6 µM), inactives show at the top dose activity, negative = inhibition, usual class: inhibitors; hit rate 0.71% among 290,000; AID 2451; further: potency means the concentration at half of the fitted maximal effect; nearly all actives have a fitted effect of over 55% in size
# Target sequence (A8B2U2 whole entry, looked up): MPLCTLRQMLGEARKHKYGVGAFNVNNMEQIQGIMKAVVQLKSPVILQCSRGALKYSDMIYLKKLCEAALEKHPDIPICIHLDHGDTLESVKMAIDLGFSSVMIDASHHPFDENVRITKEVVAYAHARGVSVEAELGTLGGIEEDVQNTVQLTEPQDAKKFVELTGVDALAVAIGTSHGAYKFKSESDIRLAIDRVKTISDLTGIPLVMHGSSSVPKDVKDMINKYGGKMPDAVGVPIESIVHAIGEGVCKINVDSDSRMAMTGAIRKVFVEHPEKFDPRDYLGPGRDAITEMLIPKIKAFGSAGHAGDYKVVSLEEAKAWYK
#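 Giardia FBPA (40 nM reagent) was preincubated 10 min at RT with compound (up to 57.5 uM final), then substrate plus GAPDH/TPI/NAD/arsenate coupling system with diaphorase/resazurin was added; resorufin fluorescence (525/598 nm) was read after 20 min.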
# Pf growth 96h = P. falciparum growth inhibition at 96 hour, primary screen for plastid delayed-death inhibitors; P. falciparum luciferase reporter growth, 96 h; hit rate 6.9% among 320,000; Potency, µM (titrated, usually from 28.7 µM), for inactives: at the top dose activity change, negative = inhibition, usual class: inhibitors; further: potency means the concentration at half of the fitted maximal effect
#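 Parasite growth measured via integrated firefly luciferase reporter in P. falciparum. Infected erythrocytes at 2% hematocrit, 0.05% parasitemia final were treated 96 hours at 37 C under 5% CO2, and luminescence was read.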
# Numbers without * were called inactive; ? = inconclusive; · = no result given; [ ] = another dose, or the depositor's remark. Unless noted, the call rests on the fitted dose curve; in most records, active means well fitted curve in the direction sought with a large enough effect; inconclusive means small, poorly fitted or top-dose-only effect, or another doubt; inactive means no such curve, though single readings can be large; an effect the other way counts as inactive or inconclusive. On the % scale 0 is the no-effect control and ±100 the full control effect.
SMILES,HCMV inh,Sm TGR block,Pf growth 48h,FBPA Giardia inh,Pf growth 96h
CCCC1c2ccc(C)n2CCN1C(=O)Nc1ccc(F)cc1 (stereo not given),8.3,20µM*,?,-19.3%,13.8%
COc1ccc(C#Cc2ccc([C@H]3[C@H](CO)N4CCCCN(S(=O)(=O)c5cn(C)cn5)C[C@@H]34)cc2)cc1,22.4,·,·,·,·
COc1ccc(CCNC(=O)/C=C\c2ccccc2)cc1OC,?,7.4%,?,3.5%,63.4%
Cn1c(=O)cc(OCCCC(=O)Nc2ccc(F)cc2)c2ccccc21,-27.5,7.4%,·,·,·
Nc1ccc(-n2c(N)c(C(=O)NCc3ccc4c(c3)OCO4)c3nc4ccccc4nc32)cc1,-5.1,·,·,·,·
Fc1ccc(Nc2nc(N3CCOCC3)nc(N3CCOCC3)n2)cc1,0.0,-1.5%,-14.1%,·,13.1µM*
CC(N)C(=O)NC1C2C(=C(O)CC(O)C2O)C(=O)OC1(C)C(Cl)Cl (stereo not given),-75.8*,·,·,·,·
O=C(Nc1ccccc1N1CCCCC1)c1ccc(-c2cccc(Cl)c2)o1,35.2,-7.8%,-83.6%,-3.5%,?
O=C(NC1CCN(Cc2ccc(Cl)cc2)CC1)c1cn(-c2ccccc2)nc1-c1cccnc1,-13.1,2.1%,1.85µM*,·,?
CC(NC(=O)C1CCN(S(=O)(=O)c2ccc3c(c2)oc(=O)n3C)CC1)c1ccccc1 (stereo not given),-6.4,-9.4%,·,·,·
Cc1ccc(/C=C/C(=O)OCC(=O)NC(C)C)o1,-23.0,50.1µM*,9.6%,0.0%,0.0%
CCn1c(/C(C#N)=C/c2ccccc2Cl)nc2ccccc21,-73.1*,2.7%,·,·,·
COc1ccc(NS(=O)(=O)c2ccc(NC(=S)NC(=O)c3cccc(F)c3)cc2)nn1,-6.4,44.7µM*,-8.5%,-20.4%,-9.5%
O=C(CN1C(=O)S/C(=C\c2ccccc2F)C1=O)Nc1ccccc1O,-12.0,4.4%,-13.7%,2.8%,47.0%
CC1CCC(C(C)C)C(OC(=O)Cn2c(COc3ccccc3)[n+](C)c3ccccc32)C1 (stereo not given),-99.9*,-17.6%,1.65µM*,-0.7%,2.33µM*
O=C1NC(c2cccc([N+](=O)[O-])c2)=CCN1c1ccccc1O,-27.5,44.7µM*,?,-4.8%,-25.0%
CC(C)CCN1CCN(Cc2cccn2-c2ccccn2)CC1CCO (stereo not given),-2.3,5.1%,-2.6%,1.3%,10.0%
O=C(N/N=C/c1ccc(-c2cccc(C(F)(F)F)c2)o1)c1cccc(F)c1,?,-19.5%,11.7µM*,8.6%,?
Cc1occc1-c1nnc(SCC(=O)c2ccc(Cl)cc2)n1CC1CCCO1 (stereo not given),12.5,20µM*,5.3%,-10.0%,3.9%
CCn1nc(NC(=O)c2ccco2)c2cc3ccccc3nc21,26.2,2.6%[11.4 µM],·,-6.1%,9.28µM*
CC(=O)Nc1c(C)nn(-c2ccccc2)c1N1CCC(C(=O)NCc2cccc(F)c2)CC1,15.0,-3.4%,·,·,·
FC(F)Sc1ccc(NC(=S)NCc2ccccc2)cc1,-88.2*,4.1%,0.0%,-5.4%,-4.4%
Cc1ccc(S(=O)(=O)N2CCn3cccc3C2C)cc1 (stereo not given),0.0,?,?,·,?
CCOC(=O)C1Nc2ccc(OC(F)(F)F)cc2C2C=CCC12 (stereo not given),-20.0,·,·,·,·
c1ccc(-c2nnc(-c3ccccn3)c(-c3ccccn3)n2)nc1,16.4,0.4%,?,?,?
SMILES,HCMV inh,Sm TGR block,Pf growth 48h,FBPA Giardia inh,Pf growth 96h
COc1cc(/C=N/Nc2nc3ccccc3[nH]2)ccc1O,21.4,-6.2%,0.828µM*,1.2%,?
COc1ccc(Cn2nnnc2C(c2ccccc2Cl)N2CCN(C)CC2)cc1 (stereo not given),-63.5*,-3.4%,-17.4%,-10.4%,116.7%
CNS(=O)(=O)c1cnccc1N1CCN(C)CC1,6.2,-0.9%,4.1%,4.0%,-11.7%
Cc1ccc(/C=C2\C(=O)NC(=S)N(c3cccc(F)c3)C2=O)o1,-2.0,0.708µM*,5.5%,-22.8%,?
CCC[C@@H]1C[C@@]1(CCC)C(NC(=O)c1cccs1)c1ccc(Cl)cc1 (stereo not given in full),·,·,·,-0.7%,·
COc1ccc(Cn2nnnc2CN2CCc3ccccc3C2)cc1,32.2,0.0%,·,-10.8%,13.1µM*
CCC[C@H]1[C@@H](NC(=O)Nc2cccc(C#N)c2)CC[C@@]23CCCN2C(=O)CCC[C@@H]13,-16.9,·,·,·,·
Cc1cc2c(nc1C)CCCN2C[C@@H](O)CN1CCN(C)CC1,·,·,·,-1.3%[12.9 µM],·
Cc1cccc(C(=O)Nc2cccc(OCc3cc(=O)n4c(C)csc4n3)c2)c1,-12.5,2.4%,·,·,·
CCN(CC)c1nc(Nc2ccccc2)nc(Oc2ccc(=O)[nH]n2)n1,-22.0,2.9%,?,2.4%,·
CSc1ncc(/C=C2/C(=O)NC(=O)N(C)C2=O)cn1,-12.5,1.41µM*,4.8%,-0.6%,7.1%
COc1ccccc1CCC(=O)Nc1cccc(S(=O)(=O)N2CCCC2)c1,0.9,-12.2%,?,4.8%,?
Cc1ccc(C(=O)N2CCCC(Nc3ccc(F)cc3)C2)cc1C (stereo not given),-12.1,79.4µM*,?,·,0.0%
CCCNC(=O)C(Cc1ccccc1)NC(=O)c1ccc(-c2ccccc2)cc1 (stereo not given),15.5,0.9%,0.4%,·,1.47µM*
O=C(COC(=O)/C=C/c1cccc(C(F)(F)F)c1)Nc1cccc(S(=O)(=O)NC2=NCCC2)c1,-27.7,·,·,·,·
COc1ccc(C(c2nnnn2CCc2ccccc2)N2CCN(C3CCCC3)CC2)cc1OC (stereo not given),24.3,-6.0%,-18.9%,7.1%,0.586µM*
O=C1NC(Cc2ccccc2)c2nc3ccc(Br)cc3c(=O)n2-c2cc(Cl)ccc21 (stereo not given),-7.5,·,·,·,·
NC(=O)C1CCN(C(=O)CCC(=O)N2CCOc3ccc(Cl)cc32)CC1,13.8,-1.6%,10.8%,5.0%,?
COc1cc2[nH]c3c(Cl)ncnc3c2cc1OC,-2.5,3.2%,?,-25.5%,?
COC(=O)C1=C(CS(=O)(=O)c2cc(OC)ccc2OC)NC(=O)NC1c1ccc(O)c(OC)c1 (stereo not given),-2.5,0.6%,15.6%,11.9%,10.4µM*
CC1CCc2ccccc2N1CC(=O)Nc1cccc(S(=O)(=O)N2CCCC2)c1 (stereo not given),-31.4,1.4%,11.7µM*,·,?
Cc1ccc(-c2c[n+](CC(=O)Nc3nc(-c4ccc(F)cc4)cs3)c3n2CCC3)cc1,?,-3.3%,?,0.5%,3.7µM*
O=C(COc1ccc2ccc(=O)oc2c1)NCCCn1ccnc1,-5.4,-3.8%,9.0%,-3.4%,34.4%
